Only some compounds are listed: those with a hit (about 1.3% of all), similar ones and a draw of the others.
TRPML1 inh: qHTS for Inhibitors of the Human Mucolipin Transient Receptor Potential 1 (TRPML1). Mucolipin-1 (Homo sapiens), Q9GZU1. TRPML1-inducible cells, Ca2+ dye fluorescence, FDSS; stronger effect = lower value; inhibition of EC80 agonist-evoked calcium signal. activity change, negative = inhibition, % (test concentration not listed). actives 0.02% (n = 390,000). AID 624415, 2012; in the data active means activity change below about -50%; inconclusive means between about -30% and that limit;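 further: stimulus is agonist 54-4 at its EC80 concentration; on the % scale 0 is the no-effect control and ±100 the full control effect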
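TRPML1-DL cells, Tet-induced overnight (~16 h, 37 °C) at 1,500 cells/well, were loaded with Ca8 no-wash dye plus quencher for 45-90 min at room temperature. Compounds were pinned during FDSS kinetic reading; agonist 54-4 at EC80 (4 uM final) then added.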
KCNH2 WT inh: qHTS for Inhibitors of KCHN2 3.1: Wildtype qHTS. actives 0.37% (n = 340,000). U2OS, BacMam KCNH2, thallium flux FluxOr; stronger effect = lower value. Voltage-gated inwardly rectifying potassium channel KCNH2 (Homo sapiens), Q12809. activity change, % at 1.84 µM;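 active means maximum activity change below -70%; inconclusive means maximum activity change between -70% and -50%; inactive means maximum activity change above -50%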; further: on the % scale 0 is the no-effect control and ±100 the full control effect
Target sequence (Q12809 whole entry, looked up): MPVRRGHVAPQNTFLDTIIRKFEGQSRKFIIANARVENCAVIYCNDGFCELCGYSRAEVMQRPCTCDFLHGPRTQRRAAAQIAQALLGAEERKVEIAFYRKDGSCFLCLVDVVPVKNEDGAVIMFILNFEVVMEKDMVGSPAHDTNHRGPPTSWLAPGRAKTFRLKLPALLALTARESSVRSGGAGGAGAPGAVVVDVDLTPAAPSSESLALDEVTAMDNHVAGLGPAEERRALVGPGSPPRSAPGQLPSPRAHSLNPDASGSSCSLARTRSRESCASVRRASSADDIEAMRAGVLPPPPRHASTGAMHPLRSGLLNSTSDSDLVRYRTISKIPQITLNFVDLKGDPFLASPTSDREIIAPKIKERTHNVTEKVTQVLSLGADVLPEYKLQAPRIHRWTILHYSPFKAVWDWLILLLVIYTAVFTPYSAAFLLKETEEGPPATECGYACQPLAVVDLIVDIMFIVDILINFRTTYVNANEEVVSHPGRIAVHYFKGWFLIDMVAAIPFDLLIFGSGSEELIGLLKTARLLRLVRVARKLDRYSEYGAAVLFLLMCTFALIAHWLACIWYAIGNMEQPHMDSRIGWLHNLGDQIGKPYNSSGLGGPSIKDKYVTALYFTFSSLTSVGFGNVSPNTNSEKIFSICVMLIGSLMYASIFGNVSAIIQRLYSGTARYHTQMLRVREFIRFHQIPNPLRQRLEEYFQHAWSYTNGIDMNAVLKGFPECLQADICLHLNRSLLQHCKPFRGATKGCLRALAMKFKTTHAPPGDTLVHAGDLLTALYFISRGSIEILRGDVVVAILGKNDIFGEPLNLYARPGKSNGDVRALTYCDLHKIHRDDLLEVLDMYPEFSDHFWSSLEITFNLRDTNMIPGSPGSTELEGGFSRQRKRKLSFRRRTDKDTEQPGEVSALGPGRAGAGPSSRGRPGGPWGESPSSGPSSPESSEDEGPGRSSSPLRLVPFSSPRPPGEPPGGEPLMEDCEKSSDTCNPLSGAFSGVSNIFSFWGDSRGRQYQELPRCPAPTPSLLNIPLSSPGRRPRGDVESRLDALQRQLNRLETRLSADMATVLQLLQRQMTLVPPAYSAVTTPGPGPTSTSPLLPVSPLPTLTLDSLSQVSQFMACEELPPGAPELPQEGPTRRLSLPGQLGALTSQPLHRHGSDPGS
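U2OS cells were transduced with wild-type KCNH2 virus (2.03 x 10^8 / mL) for 4 h at room temperature, then cultured overnight at 37 C. Thallium flux was read with FluxOr dye. Rate constants were normalized to DMSO controls.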
TRPV1 agonist: HTS Assay for Compounds that Act as Agonists of the Vanilloid Receptor 1; actives 0.19% (n = 320,000); TRPV1-expressing cells, Fluo-8 calcium influx, agonist mode; activation, % at 8.33 µM; AID 540275, 2011; Transient receptor potential cation channel subfamily V member 1 (Homo sapiens), Q8NER1; in the data active means activation above about 80%; inconclusive means between about 30% and that limit; further: 0% is about no effect
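TRPV1-expressing cells were cultured overnight at 35.5C and loaded with Fluo-8 calcium dye for 40 to 90 min at room temperature. After a 10 s baseline, compound was added and calcium influx was read kinetically for 3 min (ex 480/em 520 nm).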
TRPML1 agonist: qHTS for Agonists of the Human Mucolipin Transient Receptor Potential 1 (TRPML1); Mucolipin-1 (Homo sapiens), Q9GZU1; TRPML1-expressing cells, Ca2+ dye fluorescence, FDSS; activation, % (no concentration beside the values); actives 0.12% (n = 410,000); in the data active means activation above about 50%; inconclusive means mostly about 30% to 49%; further: 0% is about no effect
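Calcium fluorescence on an FDSS kinetic reader gave the read-out. Tet-induced TRPML1-DL cells were plated overnight, dye-loaded (Ca8 with quencher, 45-90 min, room temperature, dark), then read 110 s after compound addition, and again 110 s after 4uM final 54-4 (EC80).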
KCNH2 3.1 inh: qHTS for Inhibitors of KCHN2 3.1: Mutant qHTS | Potassium voltage-gated channel subfamily H member 2, brain isoform KCNH2 3.1 (human) | U2OS KCNH2 3.1, thallium flux FluxOr; stronger effect = lower value | activity change, % (tested at about 1.8 µM) | actives 0.95% (n = 340,000);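 active means maximum activity change below -70%; inconclusive means maximum activity change from -70% to -50%; inactive means maximum activity change above -50%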;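 further: thallium influx rate constant from kinetic fluorescence after stimulation buffer; on the % scale 0 is the no-effect control and ±100 the full control effect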
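Thallium flux read-out: FluxOr dye with Red40 quencher in HBSS/HEPES, 45 min at RT. Rate constants from kinetic reads were normalized to positive and negative DMSO controls. Cells: U2OS virally expressing the 3.1 isoform.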
TRPV1 potentiator: HTS Assay for Compounds that Act as Potentiators of the Vanilloid Receptor 1. Transient receptor potential cation channel subfamily V member 1 (Homo sapiens), Q8NER1. potentiation, % at 8.33 µM. TRPV1-expressing cells, Fluo-8 calcium influx, capsaicin EC20 potentiation. actives 0.02% (n = 320,000). AID 540277, 2011; in the data active means potentiation above about 80%; inconclusive means between about 30% and that limit; further: 0% is about no effect
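Cells expressing TRPV1 were dye-loaded with Fluo-8 and read kinetically: 10 s baseline, 3 min after compound (agonist portion), then 2 min after EC20 capsaicin (allosteric enhancer portion). Calcium-bound dye fluorescence at 480/520 nm.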
The depositor's hits bear a star; ? = inconclusive; . = not tested or not shown.

SMILES	TRPML1 inh	KCNH2 WT inh	TRPV1 agonist	TRPML1 agonist	KCNH2 3.1 inh	TRPV1 potentiator
Cc1ccc2c(CN3CCCCC3)cc(=O)oc2c1	-17	13	1	1	-8	-3
COc1cccc(NCc2nnc(SC(C(=O)N(C)C)c3ccccc3)n2C2CCCCC2)c1 (configuration not stated)	.	.	.	2	.	.
CC(C)(C)C(=O)NC(=S)NNC(=O)c1ccc(Cl)cc1Cl	19	-23	?	66*	6	-12
CCn1nc(C(=O)OCC(=O)NC(C)C)c2ccccc2c1=O	7	-6	-2	0	15	11
CCCC(=O)Nc1ccc(-c2ccc(NC(=O)CCC)cc2)cc1	5	-12	3	0	5	-12
O=C(NCC1(c2ccccc2)CCCC1)c1ccc(Br)o1	-16	-15	?	70*	8	-16
CCOc1ccc(C(=O)N2CCN(c3cccc(C)c3C)CC2)cc1	-7	10	?	4	-74*	-16
COc1ccc(CC2(CO)CCN(C(C)COc3ccccc3)CC2)cc1 (configuration not stated)	3	-27	10	0	-94*	-10
COc1cc(-c2noc(-c3ccc(NCc4cccnc4)c([N+](=O)[O-])c3)n2)cc(OC)c1OC	2	.	.	-1	.	.
COc1ccc(C)cc1NC(=O)c1sc2ncnc(N3CCN(c4ccccn4)CC3)c2c1C	-24	-5	1	0	?	-2
Cc1cccc(N2CCN(C(=O)c3cccn4c(=O)c5cc(Cl)ccc5nc34)CC2C)c1 (configuration not stated)	15	.	.	0	.	.
O=C(NC1CCCCCC1)c1cccs1	-5	-83*	.	1	-3	.
COCCn1c(-c2ccc(Br)cc2)csc1=Nc1cccnc1	35	-8	1	2	-79*	-7
CC12CCC(C(=O)N(c3nccs3)C1=O)C2(C)C (configuration not stated)	-2	-4	.	0	6	.
CCOc1ccccc1NC(=O)C1CCCC1	23	-84*	.	1	3	.
O=C(C[n+]1cccc2cccc(O)c21)c1ccc(F)cc1	.	.	.	16	.	.
O=C1NC[C@H](Cc2ccccc2)N(CC2CCN(CC3CCCC3)CC2)C1=O	6	20	.	-1	-6	.
O=C(NCCCN1CCc2ccccc2C1)Nc1ccc(Cl)cc1	10	-6	30	1	-87*	-15
CCCCNCC1C(Oc2ccc(Cl)cc2)C(=O)N1c1ccccc1C (configuration not stated)	16	5	-4	0	-94*	8
Cc1cccc(-c2nnc(C(C)Nc3cccc(C(=O)NC4CC4)c3)o2)c1 (configuration not stated)	9	7	.	-1	-73*	.
CC(=O)Oc1ccc2c(c1)Oc1cc(OC(C)=O)ccc1C21OC(=O)c2ccccc21	-21	-122*	140*	113*	-146*	12
O=C(c1ccc(C(F)(F)F)cc1)C1CCCN(C(=O)CCc2ccncc2)C1 (configuration not stated)	1	3	87*	0	-5	-14
Cc1ccccc1-c1ccc(/C=C2/SC(N3CCOCC3)=NC2=O)o1	-3	2	84*	1	3	-2
CN(C(=S)NC(=O)c1ccc(F)cc1)C1CCCCC1	-10	-3	19	0	-1	-27
COC(=O)c1ccc(CNC(=O)c2ccc(OCC(=O)N3CCOCC3)c(OC)c2)cc1	-10	-152*	1	0	-193*	-9
SMILES	TRPML1 inh	KCNH2 WT inh	TRPV1 agonist	TRPML1 agonist	KCNH2 3.1 inh	TRPV1 potentiator
COc1ccc(Nc2nnc(SC(C(=O)Nc3cc(C)ccc3C)c3ccccc3)s2)cc1 (configuration not stated)	17	1	-1	3	-6	4
COC(=O)c1ccccc1NC(=O)c1ncoc1-c1ccco1	-3	.	.	0	.	.
COc1ccc(N=C2S/C(=C\c3ccc(Cl)c([N+](=O)[O-])c3)C(=O)N2CCN(C)C)cc1	16	17	4	0	-28	3
CC(C)=CNNC(=O)c1ccc(O)cc1	.	.	.	-1	.	.
O=c1cc(/C=C/c2ccc([N+](=O)[O-])cc2)c2ccccc2[nH]1	.	.	.	0	.	.
CCOc1ccc(NC(=O)CSC2=Nc3ccccc3C3=NC(CC(=O)NCc4ccccc4OC)C(=O)N23)cc1 (configuration not stated)	-2	.	.	0	.	.
O=c1[nH]c(=O)n(Cc2ccco2)c2c1C(C(F)(F)F)(C(F)(F)F)N=C(CCc1ccccc1)N2	11	2	1	3	-108*	0
COc1ccc(NC(=O)/C=C/c2ccc(OC(F)F)cc2)cn1	2	4	20	0	-75*	-12
c1ccc2c(c1)CCCN2	.	.	.	0	.	.
COc1ccc(C(=O)OCC(=O)NC(C)CCc2ccccc2)cc1 (configuration not stated)	14	-6	-5	0	3	15
O=C(NC1CC1)c1nc(Cn2cc([N+](=O)[O-])cn2)no1	-16	-73*	1	-1	3	-1
Nc1nc(Cl)cc(N2CCC(c3cc(-c4ccc(Cl)cc4)n[nH]3)CC2)n1	-3	1	-2	2	-74*	0
Cc1ccc(NC(=O)C2=CCN(S(=O)(=O)c3ccc(F)cc3)CC2)c(C)c1	-19	5	?	1	-3	-14
CN(C)c1ccc(/C=C/N2C=CCc3c2ccc2ccccc32)cc1	.	.	.	1	.	.
Cc1nn(-c2ccccn2)c2nc(-c3cccs3)cc(C(=O)NCc3ccco3)c12	10	?	83*	1	-46	-4
O=C(NCCNC(=O)c1ccccc1Br)c1ccccc1Br	.	-6	6	.	-114*	9
O=C(/C=C\c1ccccc1)Nc1ccc(NC(=O)c2ccco2)cc1	5	11	3	2	-80*	5
CCOc1ccc(CN2CCC(n3nccc3NC(=O)c3ccccc3OC)CC2)cc1	-17	-154*	-3	1	-12	13
COc1ccc(N2CCN(C(=O)C3CCN(S(=O)(=O)c4cccc5nonc45)CC3)CC2)cc1	-21	.	.	2	.	.
Cc1ccccc1OCC(O)CN1CCN(CC(O)COc2ccccc2C)CC1 (configuration not stated)	7	15	4	0	-22	3

Screening results from PubChem.
